# Data reported in PubChem BioAssay (NCI).
# Compounds without any hit were thinned out: in the full panel of roughly 83,000, 20% have a hit.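 Cells were grown in 96-well plates and exposed to the test compound at a single concentration for 48 hours; results are reported as percent growth, with values below 10 considered active.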 Unmarked numbers belong to inactive results. Active and inactive are the calls of the source.
# Experiments:
# Experiment in all cases: NCI-60 one-dose screen, 48 h (100 = growth as untreated, 0 = no growth, -100 = all killed)
# Details in all cases: 10 µM unless noted
# DU-145 prostate = system: DU-145 prostate
# K-562 leukemia = system: K-562 leukemia
# MALME-3M melanoma = system: MALME-3M melanoma
# MDA-MB-231 breast = system: MDA-MB-231 breast
# RXF 393 renal = system: RXF 393 renal
# SF-268 CNS = system: SF-268 CNS
# SF-295 CNS = system: SF-295 CNS
# SF-539 CNS = system: SF-539 CNS
# UACC-257 melanoma = system: UACC-257 melanoma
# M14 melanoma = system: M14 melanoma
# HCT-15 colon = system: HCT-15 colon
# HT29 colon = system: HT29 colon
# SNB-75 CNS = system: SNB-75 CNS
# SNB-19 CNS = system: SNB-19 CNS
# U251 CNS = system: U251 CNS
# PC-3 prostate = system: PC-3 prostate
# SK-MEL-5 melanoma = system: SK-MEL-5 melanoma
# UACC-62 melanoma = system: UACC-62 melanoma
# LOX IMVI melanoma = system: LOX IMVI melanoma
# SK-MEL-28 melanoma = system: SK-MEL-28 melanoma
SMILES,growth (DU-145 prostate) [%],growth (K-562 leukemia),growth (MALME-3M melanoma),growth (MDA-MB-231 breast),growth (RXF 393 renal),growth (SF-268 CNS) [%],growth (SF-295 CNS) [%],growth (SF-539 CNS),growth (UACC-257 melanoma),growth (M14 melanoma),growth (HCT-15 colon) [%],growth (HT29 colon),growth (SNB-75 CNS) [%],growth (SNB-19 CNS) [%],growth (U251 CNS),growth (PC-3 prostate) [%],growth (SK-MEL-5 melanoma),growth (UACC-62 melanoma),growth (LOX IMVI melanoma),growth (SK-MEL-28 melanoma)
O=C(Nc1ncc(Cc2ccccc2)s1)c1ccc2c(c1)OCCCO2,27.5,9.28% (active),51%,44%,-10% (active),60.4,15.2,-9.3% (active),41.4%,3.29% (active),21.5,9.72% (active),34.3,37.4,35.4%,27.7,8.06% (active),29%,29.9%,36.8%
C=C(CNCCO)[C@@H]1CC[C@]2(CO)CC[C@]3(C)[C@H](CC[C@@H]4[C@@]5(C)CCC(N)C(C)(C)[C@@H]5CC[C@]43C)[C@@H]12 (stereo not given in full),53,-43.3% (active),-75.1% (active),2.59% (active),50.4%,33.1,46.5,-6.75% (active),-81.5% (active),-70.2% (active),77,-22.4% (active),43.5,53.9,-78.5% (active),61.9,-87.8% (active),9.7% (active),-67.8% (active),-76.3% (active)
Cc1ccc(-c2nc(SCc3nc4cc(Cl)c(Cl)cc4[nH]3)[nH]c(=O)c2C#N)cc1,91.6,93.4%,95.6%,97.9%,108%,91.6,104,97.5%,91.3%,91.2%,104,95.7%,87.2,106,98.7%,94,104%,99.5%,102%,111%
COc1ccc(/C(C)=C(/c2ccc(OCCCN(C)C)cc2)c2ccc(OC(=O)c3ccccc3)cc2)cc1,102,38.9%,83.6%,71.1%,66.7%,77.8,89.8,89.1%,89.7%,66.4%,63,9.02% (active),105,94.8,68.2%,73.4,85.7%,88.7%,-2.62% (active),85.2%
CC1(C)C(N)=Nc2cc(OCCCN3Cc4ccccc4C3)c(OCC3CC3)cc21,93.8,38.8%,-14% (active),49.1%,69.3%,80.2,78.3,70.3%,1.23% (active),-45.1% (active),40,31.6%,77.3,85.2,56.4%,49.6,53.1%,78%,33.7%,56.2%
CC/C=C\C[C@H](O)C/C=C1/C(=O)C=C[C@@H]1C/C=C\CCCC(=O)O,60.2,17.1%,67.5%,56.7%,94.2%,81.3,96,59.2%,55.2%,57.8%,74.6,47.9%,88.9,65,3.29% (active),61.3,60.3%,27.7%,17.4%,54.4%
COc1cnc2c(c1)C(=O)c1c-2n(CCCCl)c(=O)c2ccncc12,76,38.7%,103%,81.4%,81%,57.6,36.6,56.1%,70%,67.5%,75.5,49.5%,55.6,55.4,33.6%,54,34.3%,23.7%,33.8%,99.3%
O=C(C1=Cc2cc3ccccc3n2Cc2cnnn21)c1ccc(O)cc1,89.9,11%,57.8%,75.5%,59%,71.9,56.9,61.5%,84%,24.9%,37.3,27.3%,31,63.2,53.5%,62.4,54.2%,32.9%,50.6%,66.8%
CN1C(=O)/C(=C/c2ccc(C(=O)Nc3ncc(Cc4cccc(Cl)c4)s3)cc2)SC1=S,66.3,55.1%,67.9%,77.4%,64.4%,61.7,31,67.5%,79.8%,17%,35.3,61.1%,73.6,73.5,65.2%,73.3,25.7%,20.4%,22.7%,63.4%
Nc1nc(NC(=O)Nc2ccc(C(=O)O)cc2)nn1-c1ccc(S(N)(=O)=O)cc1,97.3,102%,85.7%,75.3%,94.1%,95.1,104,95.9%,89.9%,95.4%,105,105%,90.4,90.6,93.2%,83.6,96.1%,96.2%,98.8%,100%
Cc1cccc[n+]1C1c2ccccc2-c2ccccc21,110,86.6%,99.3%,98.5%,102%,94.4,99.1,92.7%,90.3%,93.7%,109,79.2%,94.1,89.7,83.1%,67.6,94.5%,92.3%,97.8%,102%
Nc1nc(N)c2c(n1)NC(c1cccc(Nc3ccnc4cc(C(F)(F)F)ccc34)c1)CC(c1ccccc1)=N2 (stereo not given),71.9,13.5%,67%,58.5%,44.9%,52.3,50.1,77.1%,69%,30.2%,23.7,8.53% (active),48.1,64.4,36.5%,39.2,21.9%,73.8%,45.6%,84%
CC1=C(C(=O)Nc2ccccc2)C(c2ccc3c(c2)OCO3)NC(=S)N1 (stereo not given),111,118%,100%,106%,129%,106,105,102%,107%,93%,101,109%,107,96.2,104%,95.3,102%,97.5%,96.2%,112%
Fc1ccc(Cn2cc(CSc3nc4ccccc4o3)nn2)cc1,108,95.3%,107%,97.1%,105%,95.4,97,100%,105%,97%,104,99.8%,92.2,92.5,105%,98.3,110%,84.3%,107%,98.9%
CC1=C(C(=O)Nc2nc(-c3ccc(Cl)cc3)cs2)[C@H](c2ccc(O)cc2)NC(=O)N1,98,96.8%,99.6%,90.2%,104%,87.1,95.7,99.3%,105%,98.1%,102,100%,74.3,107,93.4%,84.4,99.8%,88.8%,95.1%,115%
O=C1Nc2ccccc2/C1=C\c1c[nH]c2ccc(Br)cc12,89.7,74.2%,89.8%,67%,25.4%,62.2,109,83.1%,80.1%,84.5%,48.7,86.7%,56.1,88.6,85%,70.8,35.4%,80.1%,50.6%,72.7%
